Screens (PubChem BioAssay)
MARV entry inh: qHTS for inhibitors of binding or entry into cells for Marburg Virus | Marburg virus pseudotyped entry inhibition, cell reporter | Potency, µM (doses to about 37.8 µM), inactives show top-dose activity change, negative = inhibition, actives largely listed as inhibitors | 300,000 compounds, 1.8% hits; calls by dose curve; tested in HEK293 cells; also: potency is read from the fitted curve at half-maximal effect
HCMV antiviral: qHTS Assay for inhibitors of the human cytomegalovirus (HCMV) | HFF cells, HCMV-luciferase reporter, 72 h; stronger effect = lower value | activity change, negative = inhibition, % at 57.5 µM | 410,000 compounds, 4.5% hits; in the data active = activity change below about -60%; inconclusive = no clear call, values can overlap the other calls; inactive = above about -39%
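Human foreskin fibroblasts infected with luciferase-reporter HCMV at MOI 1 PFU/cell, compounds at two doses. Luciferase measured 72 h post infection; normalized to buffer-only basal and Salinomycin (10uM) controls.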
LASV entry inh: qHTS for Inhibitors of binding or entry into cells for Lassa Virus; Lassa virus pseudotype entry inhibition, cell reporter; Potency, µM (highest dose often 37.9 µM), for inactives: at the highest dose activity change, negative = inhibition, usual class: inhibitors; 300,000 compounds, 1.2% hits; calls by dose curve; tested in HEK293 cells; also: potency is read from the fitted curve at half-maximal effect; nearly all actives have a fitted effect of over 50% in size
HCV inhibitor: qHTS Assay for Inhibitors of Hepatitis C Virus (HCV). Huh7.5.1 HCVcc-Cre infection, luciferase reporter, 44 h. Potency, µM (series often up to 41.8 µM), for inactives: at the top dose activity change, negative = inhibition, most hits filed as inhibitors. 340,000 compounds, 3.4% hits. AID 651820, 2012; active = well fitted inhibition curve with a large enough effect; inconclusive = small, poorly fitted or top-dose-only effect, or another doubt; inactive = no such curve, though single readings can be large or run the other way; also: potency is read from the fitted curve at half-maximal effect
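Cells (1,000/well) were plated 4 h before compound, then infected with HCVcc-Cre virus (~0.5 moi). After 44 h further culture, infection was read as luciferase luminescence following a 15 min substrate incubation at room temperature.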
FMDV inh: High Throughput Screening for Foot and Mouth Disease Virus Antivirals; FMDV antiviral cell-based qHTS; Potency, µM (series often up to 57.9 µM), for inactives: at the top dose activity change, negative = inhibition, actives largely listed as inhibitors; 410,000 compounds, 1.2% hits; AID 1159524, 2015; calls by dose curve; tested in HEK293T cells; also: read-out not given here; potency is read from the fitted curve at half-maximal effect; nearly all actives have a fitted effect of over 45% in size
Active calls of the source: *; ? = inconclusive; . = not tested or not shown; ! = not active in a repeat; [ ] = dose if it differs, or a comment. Hits are enriched below; roughly 7.9% of the tested compounds scored in any of these assays. % is scaled to controls: 0 for no effect and ±100 for the full control effect.

SMILES	MARV entry inh	HCMV antiviral	LASV entry inh	HCV inhibitor	FMDV inh
COc1ccc(S(=O)(=O)Nc2ccccc2)cc1	-5%	2	13%	4%	52%
COC(=O)[C@]12CCCCC=C1N(Cc1cccc3ccccc13)C(=O)[C@H](CC(=O)NCCC(C)C)C2	.	-61*	.	.	-26%
Cc1ccc(S(=O)(=O)N2CCN(C(=O)c3cc4c(C)nn(-c5ccccc5C)c4s3)CC2)cc1	18µM*	-34	?	?	-31%
OC(CNC1CCCCC1)COCCOc1ccc(Br)cc1 (stereo not drawn)	?	-5	-26%	7.9µM*	?
CCOC(=O)c1cc2c(C)n(-c3ccc(OCC)cc3)c(C)c2ccc1=O	?	?	?	?	40µM*
O=C(c1ccc2c(c1)OCO2)C1CCCN(Cc2cc(F)ccc2-n2cccn2)C1 (stereo not drawn)	?	31	-12%	8%	1%
Cc1cc(=O)[nH]c(N/N=C/c2cc(C)n(-c3ccccc3)c2C)n1	?	0	?	?	?
COC(=O)c1cc2sc(Cl)cc2n1CC(=O)Nc1cc(C)cc(C)c1	6%[46.1 µM]	-22	.	.	-1%
O=C(NCc1ccon1)c1ccc(-c2csc3ccccc23)nc1N1CCC(N2CCCC(CO)C2)CC1 (stereo not drawn)	.	.	.	.	-8%
Cc1cccc(OCC(=O)Nc2ccccc2OCc2cc(=O)n3cc(C)ccc3n2)c1	.	34	13%[46.1 µM]	.	?
CCCc1c(C(=O)Nc2ccc(F)cc2F)cnn1-c1ccccc1	1%	-11	.	-16%	0%
COc1ccc(NC(=O)N(C2CCCCC2)C(C)c2ccco2)c(OC)c1 (stereo not drawn)	-21%	3	-15%	?	.
COc1ccc(N2CCN(C(=O)c3[nH]c(C(F)(F)F)nc3-c3ccccc3)CC2)cc1	.	5	.	.	-3%
N#CCC(=O)Nc1ccc(C(=O)OCC(=O)N2CCN(C(=O)c3ccco3)CC2)cc1	11%	-9	?	40%	-16%
Nc1nc(CN2CCN(C(=O)c3ccco3)CC2)nc(Nc2cccc(Cl)c2)n1	?	1	.	-28%	-12%
CCOC(=O)C(=CNc1ccc(NC2=NCC(C)S2)cc1)C(=O)OCC (stereo not drawn)	?	-66*	?	?	-14%
CCc1ccccc1-n1c(N)c(C(=O)OC)c2nc3ccccc3nc21	?	8	-16%[46.1 µM]	.	-12%
Nc1nsc2ccccc12	?	-72*	?	11µM*	.
CN1/C(=C\C(=O)COc2ccc3c(c2)OCO3)C(C)(C)c2ccccc21	-1%	?	-18%	?	25µM*
O=c1c2c(nc3c(-c4ccc(Cl)cc4)c[nH]n13)CCCC2	?	-78*	10µM*	?	22µM*
COCCn1c(=O)c(CCc2ccccc2)nc2cnc(Oc3cccc(Cl)c3)nc21	.	.	.	.	26%
Nc1ncnc2c1ncn2[C@@H]1O[C@H](C(=O)N2CCN(c3ccc(Cl)cn3)CC2)[C@@H](O)[C@H]1O	.	0	.	.	-5%
CCc1ccc(/C=C2\SC(=S)N(CCCC(=O)NC3=NCCS3)C2=O)cc1	.	-74*	.	.	14µM*
O=c1c2sc3ccccc3c2n(Cc2ccccc2F)c(=O)n1-c1ccccc1Cl	?	1	2%[46.1 µM]	.	-26%
COc1cc2oc(-c3ccc(O)cc3)cc(=O)c2c(O)c1OC	.	-110*	.	?	34%
SMILES	MARV entry inh	HCMV antiviral	LASV entry inh	HCV inhibitor	FMDV inh
Cc1ccccc1N1CCN(S(=O)(=O)CC23CCC(CC2NC(=O)C(N)CCS(C)(=O)=O)C3(C)C)CC1 (stereo not drawn)	.	.	.	.	-10%
CCc1nc(C)cn1S(=O)(=O)c1cc(C)c(OC)c(C)c1C	?	-76*	?	2.8µM*	-28%
COc1ccc(-c2nc3ccc(Br)cn3c2Cc2ccccc2)cc1OC	.	-65*	.	.	-3%
Cc1c(N)cc[n+](CC(=O)c2ccccc2)c1C	-30%[46.1 µM]	-76*	-18%	8.9µM*	-12%
NNc1ncnc2scc(-c3ccc(Cl)cc3)c12	-25%	-99*	-3%	?	?
COc1cccc(CN(C)C(=O)c2ccc3nccnc3c2)c1	-26%	20	1%	-7%	2%
O=C(CSc1nnc(-c2ccccc2)c(-c2ccccc2)n1)NC1CCS(=O)(=O)C1 (stereo not drawn)	-7%[46.1 µM]	12	-1%	-8%	-19%
CN(C)CCCNS(=O)(=O)c1ccc(-n2nnc3ccccc32)c([N+](=O)[O-])c1	?	-23	-26%	18µM*	-1%
c1ccc(Cn2ccnc2C2OCCO2)cc1	.	-27	.	.	-3%
CCCN(C(=O)Cn1nc(Cc2cccnc2)c2ccccc2c1=O)c1ccc(C(C)C)cc1	?	-63*	-19%[46.1 µM]	.	-16%
CN1CCN(S(=O)(=O)c2ccc(NC(=O)Nc3cccc(Cl)c3)cc2)CC1	?	-9	?	7.9µM*!	13%
COc1ccc(NC(=O)Cn2c3ccc(OC)cc3c3nc4n(c(=O)c32)CCS4)cc1	.	-16	.	?	-12%
CCCS(=O)(=O)NC(=O)C1(C)CCCN(C(=O)Cc2ccc3ccccc3c2)C1 (stereo not drawn)	.	-6	.	.	0%
Cc1ccc(S(=O)(=O)N(Cc2cccnc2)Cc2cc3ccccc3[nH]c2=O)cc1	-9%[46.1 µM]	-62*	-18%[46.1 µM]	-10%	-9%
N#CC1=C(SCC(N)=O)NC2=C(C(=O)c3ccccc32)C1c1ccc(Cl)cc1 (stereo not drawn)	?	-60*	-30%	-19%	-15%
CCc1nnc(NC(=O)c2ccc(S(=O)(=O)N3CCc4ccccc4C3)cc2)s1	29%	-25	1%	9%	-18%
COc1ccc(S(=O)(=O)N(C)c2ccc(C(=O)N3CCC(C(N)=O)CC3)cc2)cc1	1%	-15	0%	8%	-6%
COc1ccc(CCNC(=O)c2ccc(CS(=O)(=O)c3ccc(Cl)cc3)o2)cc1OC	15µM*	?	26µM*	13µM*	16µM*
CCCCN(CC)S(=O)(=O)c1ccc(C(=O)Nc2nnc(-c3cccs3)o2)cc1	8.9µM*	.	?	?	-18%
CC(=O)C1CN(S(=O)(=O)c2ccc(C)cc2)C(c2ccccc2)CC1C (stereo not drawn)	.	-60*	.	.	2%
O=C1CCCc2cc3c(cc21)CC1(C3)Cc2cc3c(cc2C1)C(=O)CCC3	.	-81*	.	11µM*	?
O=C1CSC(c2cn(-c3ccccc3)nc2-c2cc3ccccc3oc2=O)N1Cc1ccccc1 (stereo not drawn)	?	-25	11µM*	13µM*	-18%
CC1CCN(C(C)C(=O)Nc2ccccc2-c2ccccc2)CC1 (stereo not drawn)	12µM*	-32	-4%	-15%	?
CCN(CC)CCNC(=O)c1ccc(NC(=O)c2ccccc2-c2ccc(C(F)(F)F)cc2)cc1	2.8µM*	-23	?	?	-11%
COc1ccc(NC(=O)c2cc(-c3ccc(C)c(C)c3O)n[nH]2)cc1Cl	-38%[46.1 µM]	-8	17%[46.1 µM]	2.5µM*	?
